Assay [1] addresses Alpha-galactosidase (Coffea arabica) (UniProt Q42656). The assay can be described thus: Counterscreen for Glucocerebrosidase Inhibitors: qHTS Assay for Coffee Bean alpha-Galactosidase at pH 4.5 (AID 957). Also: series mostly up to about 77 µM. In outline:
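Quantitative HTS of compounds (0.7 nM to 77 uM) against coffee bean alpha-galactosidase at pH 4.5, measuring 4-methylumbelliferone fluorescence released from 80 uM substrate.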

Assay [2] shares this target. Put plainly: Counterscreen for Glucocerebrosidase Inhibitors: qHTS Assay for Coffee Bean alpha-Galactosidase at pH 5.9 (AID 998). The essentials:
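In 50 mM citric acid pH 5.9 with 0.005% Tween-20, coffee bean enzyme hydrolyses 80 uM 4-MU alpha-D-galactopyranoside over 20 min at RT. Activity is normalized to controls; AC50 comes from Hill-modelled concentration-response data.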
For orientation: Counterscreens check selectivity or assay interference.

Activity calls are given as the source filed them. Calls follow the shape of the dose curve; as a rule, active = well fitted curve in the direction sought with a large enough effect; inconclusive = small, poorly fitted or top-dose-only effect, or another doubt; inactive = no such curve, though single readings can be large; an effect the other way counts as inactive or inconclusive.

Alpha-galactosidase (Coffea arabica), sequence (Q42656 whole entry, looked up): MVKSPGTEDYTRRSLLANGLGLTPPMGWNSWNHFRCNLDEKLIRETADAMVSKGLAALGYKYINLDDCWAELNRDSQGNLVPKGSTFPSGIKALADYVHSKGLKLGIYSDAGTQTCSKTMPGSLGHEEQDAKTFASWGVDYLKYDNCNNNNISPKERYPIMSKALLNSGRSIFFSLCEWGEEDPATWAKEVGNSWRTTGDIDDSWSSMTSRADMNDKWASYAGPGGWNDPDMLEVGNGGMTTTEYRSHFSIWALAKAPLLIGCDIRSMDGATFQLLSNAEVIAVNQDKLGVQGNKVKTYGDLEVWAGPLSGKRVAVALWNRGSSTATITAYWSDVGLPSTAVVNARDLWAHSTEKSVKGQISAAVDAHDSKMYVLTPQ

As to `CCCCCN(CCCCC)C(=O)[C@H](CCC(=O)O)NC(=O)c1ccc(Cl)c(Cl)c1`, the compound was called inactive in assay [1] and in assay [2].

In the case of `Oc1cc(O)cc(/C=C\c2ccc(O)c(O)c2)c1`, the compound was classed as inactive in assay [1] and in assay [2].

Take `CSC(N)=NCCC[C@@H](N)C(=O)O`: the result in assay [1] and in assay [2] was inactive.

In the case of `C[C@@H](CN(C)C)CN1c2ccccc2CCc2ccccc21`, the compound was called inactive in assay [1] and in assay [2].

As for `O=C(O)/C=C\[C@H](O)c1ccc(Cl)cc1`, the call in assay [1] and in assay [2] was inactive.

With `C[C@]12CC3CC(N)(C1)C[C@@](C)(C3)C2`, the compound was called inactive in assay [1] and in assay [2].

In the case of `CN1Cc2c(N)cccc2[C@H](c2ccccc2)C1`, the result in assay [1] and in assay [2] was inactive.

For `Oc1ccc([C@@H]2CNCCc3c2cc(O)c(O)c3Cl)cc1`, the result in assay [1] and in assay [2] was inactive.

Consider `C[C@@H](CCc1ccc(O)cc1)NCCc1ccc(O)c(O)c1`, for which the compound was classed as inactive in assay [1] and in assay [2].

Consider `CC(=O)O[C@@H]1C[C@]2(C)[C@H](C[C@@H](O)[C@H]3[C@@]4(C)CC[C@@H](O)[C@@H](C)[C@@H]4CC[C@@]32C)/C1=C(\CCC=C(C)C)C(=O)O`, for which the compound was classed as inactive in assay [1] and in assay [2].

For `O=C(NC[C@H]1CCCCN1)c1cc(OCC(F)(F)F)ccc1OCC(F)(F)F`, the compound was called inactive in assay [1] and in assay [2].

In the case of `C[C@H]1CN(S(=O)(=O)c2cccc3cnccc23)CCN1`, the compound was classed as inactive in assay [1] and in assay [2].

As to `CNC(=O)[C@@H]1O[C@@H](n2cnc3c(NCc4ccc(N)cc4)ncnc32)[C@@H](O)[C@H]1O`, the compound was called inactive in assay [1] and in assay [2].

Consider `NC(=S)NCCC[C@@H](N)C(=O)O`, for which the compound was called inactive in assay [1] and in assay [2].

Regarding `N[C@@H]1C=CC=C(C(=O)O)C1`, the call in assay [1] and in assay [2] was inactive.

Regarding `CC(C)NC[C@H](O)c1ccc(NS(C)(=O)=O)cc1`, the result in assay [1] and in assay [2] was inactive.

Regarding `C[C@@H]1C[C@@H]2[C@H]3CCC4=CC(=O)C=C[C@]4(C)[C@]3(Cl)[C@@H](O)C[C@@]2(C)[C@@]1(O)C(=O)CO`, the outcome in assay [1] and in assay [2] was inactive.

Turning to `S=C(S)O[C@@H]1C[C@@H]2C[C@H]1[C@@H]1CCC[C@H]21`, the compound was classed as inactive in assay [1] and in assay [2].

Take `CN=C(NC#N)Nc1ccc(C2=NNC(=O)C[C@@H]2C)cc1`: the compound was called inactive in assay [1] and in assay [2].

For `O=C(/C=C\c1ccc(O)c(O)c1)OCCc1ccccc1`, the compound was classed as inactive in assay [1] and in assay [2].

In the case of `CSc1nc(N)c2ncn([C@@H]3O[C@@H](COP(=O)(O)OP(=O)(O)OP(=O)(O)O)[C@@H](O)[C@H]3O)c2n1`, the outcome in assay [1] and in assay [2] was inactive.

Take `O=C(O)[C@@H]1CCCN[C@H]1C(=O)O`: the result in assay [1] and in assay [2] was inactive.

For the compound `Cc1nnc(SCC2=C(C(=O)O)N3C(=O)[C@@H](NC(=O)Cn4cnnn4)[C@@H]3SC2)s1`, the compound was called inactive in assay [1] and in assay [2].

Consider `COc1cc2c(cc1OC)[C@H](c1ccccc1)CN(C)CC2`, for which the outcome in assay [1] and in assay [2] was inactive.

With `CO/N=C(\C(=O)N[C@@H]1C(=O)N2C(C(=O)O)=C(CSc3nc(=O)c(O)nn3C)CS[C@@H]12)c1csc(N)n1`, the call in assay [1] and in assay [2] was inactive.

With `CC1=C(C(=O)O)N2C(=O)[C@@H](NC(=O)[C@@H](N)C3=CCC=CC3)[C@@H]2SC1`, the compound was called inactive in assay [1] and in assay [2].

On to `CC(N)=NCCC[C@H](N)C(=O)O`, for which the outcome in assay [1] and in assay [2] was inactive.

As for `C[C@H](Oc1ccc(Oc2cnc3ccc(Cl)cc3n2)cc1)C(=O)O`, the compound was classed as inactive in assay [1] and in assay [2].

Turning to `C[C@@H](/C=C\c1cccc(Oc2ccc(F)cc2)c1)N(O)C(N)=O`, the compound was classed as inactive in assay [1] and in assay [2].

In the case of `CCCCC[C@H](CC(=O)NO)C(=O)N[C@@H](C(=O)N1CCC[C@H]1CO)C(C)C`, the compound was called inactive in assay [1] and in assay [2].

Take `COc1cc2c(cc1O)CC[C@@H]1[C@@H]2CC[C@@]2(C)[C@H](O)CC[C@H]12`: the compound was classed as inactive in assay [1] and in assay [2].

Consider `C[C@H](N)C(=O)OC(C)(C)Cc1ccc(Cl)cc1`, for which the outcome in assay [1] and in assay [2] was inactive.

`O=C(c1ccccc1)c1ccc2n1CC[C@H]2C(=O)O`: the result in assay [1] and in assay [2] was inactive.

Consider `CCN1CCC[C@@H]1CNC(=O)c1cc(S(N)(=O)=O)ccc1OC`, for which the compound was called inactive in assay [1] and in assay [2].

With `C[C@@H]1c2cccc(O)c2C(O)=C2C(=O)[C@@]3(O)C(O)=C(C(N)=O)C(=O)[C@@H](N(C)C)[C@@H]3[C@@H](O)[C@@H]21`, the outcome in assay [1] and in assay [2] was inactive.

`C[C@@](N)(Cc1ccc(O)cc1)C(=O)O`: the call in assay [1] and in assay [2] was inactive.

In the case of `COc1cc2nc(N3CCN(C(=O)[C@H]4COc5ccccc5O4)CC3)nc(N)c2cc1OC`, the call in assay [1] and in assay [2] was inactive.

As for `NS(=O)(=O)c1cc2c(cc1Cl)N[C@@H]([C@@H]1C[C@@H]3C=C[C@H]1C3)NS2(=O)=O`, the call in assay [1] and in assay [2] was inactive.

Take `C[C@@H](CN1c2ccccc2Sc2ccccc21)N(C)C`: the compound was classed as inactive in assay [1] and in assay [2].

As to `Nc1c2c(nc3ccccc13)CCC[C@H]2O`, the compound was classed as inactive in assay [1] and in assay [2].

With `CNc1ncnc2c1ncn2[C@H]1C[C@@H](OP(=O)(O)O)[C@H](COP(=O)(O)O)O1`, the call in assay [1] and in assay [2] was inactive.

Take `C[C@@]12CCC(=O)C=C1CC[C@@H]1[C@@H]2[C@H](O)C[C@]2(C)[C@@H]1CC[C@]2(O)C(=O)COC(=O)CCC(=O)O`: the result in assay [1] and in assay [2] was inactive.

Take `N[C@]1(C(=O)O)CCc2cc(C(=O)O)ccc21`: the result in assay [1] and in assay [2] was inactive.

With `CCN(CC)CCC[C@H](C)Nc1ccnc2cc(Cl)ccc12`, the result in assay [1] and in assay [2] was inactive.

Regarding `Nc1ncnc2c1ncn2[C@@H]1O[C@@H](C(=O)NC2CC2)[C@H](O)[C@@H]1O`, the compound was classed as inactive in assay [1] and in assay [2].

`CC1CCN(CC[C@@H]2CCCN2S(=O)(=O)c2cccc(O)c2)CC1`: the result in assay [1] and in assay [2] was inactive.

Take `O=C1NC(O)=NC1(c1ccccc1)c1ccccc1`: the result in assay [1] and in assay [2] was inactive.

The values are drawn from PubChem BioAssay (NCATS).
